# Measurements from PubChem BioAssay.
# Active and inactive are the calls of the source. Unless noted, how the calls were made is not given here.
# Columns and labels:
# [1] = compound effects on lung adenocarcinoma cell viability – A549, calcein-AM fluorescence, 48 h, basal, profiling panel (AID 1162); settings: higher = more signal; further: test concentration not given here
# [2] = compound effects on differentiated 3T3-L1 adipocyte viability – cell-based, 3T3-L1 adipocytes, calcein-AM fluorescence, 48 h, basal, profiling panel (AID 1163); settings: 3T3-L1 adipocytes viability, higher = more signal; further: test concentration not given here
# [3] = compound effects on hepatocellular carcinoma cell viability – HepG2, calcein-AM fluorescence, 48 h, basal, profiling panel (AID 1164); settings: higher = more signal; further: test concentration not given here
# [4] = compound effects on multiple myeloma cell viability – MM1S, calcein-AM fluorescence, 48 h, basal, profiling panel (AID 1165); settings: higher = more signal;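 further: viability of MM1S multiple myeloma cells under basal unstimulated conditions; test concentration not given here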
# [5] = calcein-AM signal in unstimulated myeloma cells – cell-based, calcein-AM fluorescence, 48 h, PK04 Diversity Set, profiling panel (AID 1166); settings: RPMI8226 myeloma viability, higher = more signal;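 further: cells grown under basal conditions without added stimulus; test concentration not given here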
# [6] = JC-1 mitochondrial signal, unstimulated HepG2 cells – cell-based, JC-1 fluorescence, 24 h, 100 nL compound, profiling panel (AID 1167); settings: HepG2 mitochondrial potential, higher = more signal; further: test concentration not given here
# [7] = JC-1 mitochondrial signal, unstimulated adipocytes – cell-based, JC-1 fluorescence, 3T3-L1 adipocytes, 24 h, 100 nL compound, profiling panel (AID 1168); settings: JC-1 mitochondrial fluorescence, higher = more signal, called active from +8 up or from −8 down; further: test concentration not given here
# [8] = JC-1 mitochondrial signal, unstimulated myeloma cells – cell-based, JC-1 fluorescence, RPMI8226, 24 h, 100 nL compound, profiling panel (AID 1169); settings: JC-1 mitochondrial potential fluorescence, higher = more signal; further: test concentration not given here
# [9] = JC-1 mitochondrial signal, unstimulated MM1S myeloma – cell-based, JC-1 fluorescence, 24 h, 100 nL compound, profiling panel (AID 1170); settings: MM1S mitochondrial potential, higher = more signal; further: test concentration not given here
# [10] = resazurin metabolic signal in A549 cells – cell-based, resazurin fluorescence, 24 h, PK04 Diversity Set, profiling panel (AID 1171); settings: A549 viability, higher = more signal, called active from +8 up or from −8 down; further: test concentration not given here
# [11] = resazurin metabolic signal in HepG2 cells – cell-based, resazurin fluorescence, 24 h, PK04 Diversity Set, profiling panel (AID 1172); settings: HepG2 viability, higher = more signal; further: test concentration not given here
# [12] = budding yeast growth changes without added modifier – OD600, strain BY4716, 24 h, basal condition, primary screen (AID 1173); settings: S. cerevisiae BY4716 growth, OD600, 24 h; higher = more signal, called active from +8 up or from −8 down
# [13] = viability profiling in MM1S myeloma cells – cell-based, resazurin fluorescence, basal, 24 h, PK04 Diversity Set, profiling panel (AID 1174); settings: higher = more signal, called active from +8 up or from −8 down; further: test concentration not given here
# [14] = target: Dihydroorotate dehydrogenase (quinone), mitochondrial (Plasmodium falciparum (isolate 3D7)) (UniProt Q08210); assay: inhibition of P. falciparum DHODH – biochemical, C-terminal His tag, absorbance 600 nm, primary screen (AID 1175); settings: PfDHODH enzyme, DCIP absorbance 600 nm; higher = more signal, called active from +8 up or from −8 down;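 further: recombinant parasite enzyme with a five histidine tag at its C terminus; test concentration not given here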
# [15] = inhibition of PAO1 biofilm formation – strain PAO1, LB-PBS medium, absorbance 600 nm, primary screen (AID 1176); further: test concentration not given here; settings: P. aeruginosa PAO1 growth/biofilm, A600, 12 h; higher = more signal
# [16] = growth modulation of vineyard yeast isolate – strain RM11-1a, OD600, basal, 24 h, primary screen (AID 1177);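 further: cultures grown under basal conditions with no added stressor; test concentration not given here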; settings: S. cerevisiae RM11-1a growth, OD600, 24 h; higher = more signal, called active from +8 up or from −8 down
# [17] = growth of efflux-deficient E. coli DRC39 – strain DRC39, OD650, 24 h, E. coli filamentation inducers, primary screen (AID 1178);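 further: growth measured as culture turbidity by optical density at 650 nm; test concentration not given here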; settings: E. coli DRC39 acrAB, higher = more signal, called active from +8 up or from −8 down
# [18] = growth of efflux-deficient E. coli DRC39 – strain DRC39, OD650, 48 h, E. coli filamentation inducers, primary screen (AID 1179);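 further: screen aims at cell division blockers that make cells filament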; settings: E. coli DRC39 delta-acrAB growth, higher = more signal, called active from +8 up or from −8 down
# [19] = viability profiling in RPMI8226 myeloma cells – cell-based, resazurin fluorescence, basal, 24 h, PK04 Diversity Set, profiling panel (AID 1180); settings: higher = more signal;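 further: RPMI8826 multiple myeloma cell line at 5000 cells per well; test concentration not given here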
# [20] = target: E3 ubiquitin-protein ligase XIAP (Homo sapiens) (UniProt P98170); assay: small molecules binding XIAP protein – biophysical, small-molecule microarray, fluorescence 635 nm, primary screen (AID 1181); settings: higher = more signal;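 further: score merges 667 nm emission and signal to noise over triplicate slides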
# E3 ubiquitin-protein ligase XIAP (Homo sapiens), sequence (P98170 whole entry, looked up): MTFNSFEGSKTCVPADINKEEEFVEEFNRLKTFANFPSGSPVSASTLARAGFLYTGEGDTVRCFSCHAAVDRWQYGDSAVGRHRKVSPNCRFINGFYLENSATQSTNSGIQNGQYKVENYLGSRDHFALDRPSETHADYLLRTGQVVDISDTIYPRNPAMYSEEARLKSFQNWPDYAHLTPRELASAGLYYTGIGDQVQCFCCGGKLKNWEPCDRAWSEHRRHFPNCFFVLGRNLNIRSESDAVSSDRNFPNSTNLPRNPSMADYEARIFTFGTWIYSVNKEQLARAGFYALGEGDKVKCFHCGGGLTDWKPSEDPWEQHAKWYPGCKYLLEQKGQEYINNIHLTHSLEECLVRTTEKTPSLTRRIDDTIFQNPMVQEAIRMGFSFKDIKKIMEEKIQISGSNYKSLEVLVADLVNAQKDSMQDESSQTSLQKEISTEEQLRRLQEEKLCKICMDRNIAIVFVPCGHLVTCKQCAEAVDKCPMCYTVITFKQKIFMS
# Dihydroorotate dehydrogenase (quinone), mitochondrial (Plasmodium falciparum (isolate 3D7)), sequence (Q08210 whole entry, looked up): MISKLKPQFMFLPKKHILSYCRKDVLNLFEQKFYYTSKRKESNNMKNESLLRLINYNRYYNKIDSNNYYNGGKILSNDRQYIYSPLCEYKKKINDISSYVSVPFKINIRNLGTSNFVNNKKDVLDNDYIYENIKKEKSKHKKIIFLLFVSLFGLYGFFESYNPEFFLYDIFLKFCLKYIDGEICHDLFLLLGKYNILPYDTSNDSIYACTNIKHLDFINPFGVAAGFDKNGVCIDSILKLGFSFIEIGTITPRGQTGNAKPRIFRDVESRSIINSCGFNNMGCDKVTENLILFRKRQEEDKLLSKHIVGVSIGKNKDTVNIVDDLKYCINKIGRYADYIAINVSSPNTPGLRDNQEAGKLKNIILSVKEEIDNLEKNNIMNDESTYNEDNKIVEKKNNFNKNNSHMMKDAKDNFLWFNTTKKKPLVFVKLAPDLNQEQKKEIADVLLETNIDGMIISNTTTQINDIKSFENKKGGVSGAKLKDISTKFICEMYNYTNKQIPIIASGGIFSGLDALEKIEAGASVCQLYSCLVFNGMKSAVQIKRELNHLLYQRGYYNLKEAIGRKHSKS
Compound,z-score [1],z-score [2],z-score [3],z-score [4],z-score [5],z-score [6],z-score [7],z-score [8],z-score [9],z-score [10],z-score [11],z-score [12],z-score [13],composite z-score [14],z-score [15],z-score [16],z-score [17],z-score [18],z-score [19],composite z-score [20]
NCCCCCCNC(=O)[C@@H]1C[C@@H]2C(=O)N3CCC[C@H]3C(=O)N2[C@@H]1c1cccc(OCCO)c1,0.108,1.18,-0.12,0.597,0.313,0.127,0.391 (inactive),-0.675,0.468,0.999 (inactive),0.158,-1.44 (inactive),0.711 (inactive),0.101 (inactive),-1.23 (inactive),-0.853 (inactive),0.699 (inactive),0.768 (inactive),-0.0931,-0.0172
CC1CC/C=C\[C@H]2OC34C=CCN(Cc5ccccc5)C(=O)[C@H]3N(CCCCCCO)C(=O)[C@@H]4C2C(=O)O1 (stereo not given in full),1.3,0.221,0.881,1.41,0.0497,0.0727,-0.0479 (inactive),0.62,1.34,0.919 (inactive),0.279,-0.885 (inactive),0.507 (inactive),0.285 (inactive),-1.06 (inactive),-0.38 (inactive),0.608 (inactive),1.01 (inactive),1.15,-0.0741
CC(=O)NCCCC[C@@H]1NC(=O)[C@H]2C[C@@H](C(=O)NCCCCCCNC(=O)CS)[C@@H](c3cccc(OCCO)c3)N2C1=O,-0.769,0.251,-0.644,-0.504,0.236,-1.4,-0.306 (inactive),0.186,-0.0983,-0.131 (inactive),-0.0625,0.535 (inactive),-0.469 (inactive),0.929 (inactive),0.339 (inactive),1.05 (inactive),0.0843 (inactive),-0.264 (inactive),-0.737,0.0593
O=C1O[C@@H](c2ccccc2)[C@@H](c2ccccc2)N2[C@@H](c3ccc(OCCO)cc3)[C@]3(C(=O)Nc4ccc(C#CC5(O)CCCCCC5)cc43)[C@@H](C(=O)O)[C@H]12,0.942,0.297,1.36,0.213,0.342,-0.969,-0.448 (inactive),-0.169,0.0439,1.12 (inactive),-0.253,-0.431 (inactive),1.12 (inactive),-2.17 (inactive),1.27 (inactive),3.11 (inactive),0.876 (inactive),1.06 (inactive),-0.121,-0.148
CCCCC(O)C1C=CC2C(=O)N(c3ccccc3)C(=O)C2N1Nc1ccc([N+](=O)[O-])cc1 (stereo not given),0.286,-0.229,0.0784,-0.72,-0.438,-0.573,-1.08 (inactive),-0.147,-0.745,0.113 (inactive),0.172,-0.485 (inactive),0.519 (inactive),0.0188 (inactive),1.03 (inactive),-0.385 (inactive),0.356 (inactive),0.282 (inactive),-0.354,-0.156
COCCCN1C(=O)[C@@]2(c3ccc([N+](=O)[O-])cc3)CC(=O)N(CC34CC5CC(CC(C5)C3)C4)[C@@H]2c2ccc(CO)cc21,0.555,-0.731,1.07,0.657,1.12,0.722,0.0634 (inactive),0.25,-1.87,-1.25 (inactive),-0.35,1.09 (inactive),-0.566 (inactive),-6.02 (inactive),0.792 (inactive),0.0202 (inactive),0.2 (inactive),0.334 (inactive),-0.79,0.113
CCCC[C@H]1C[C@@H]1[C@@H]1N(C(C)=O)[C@H](c2cccc(OC)c2)CC12CC2,-1.54,-0.134,-0.793,-0.762,-0.778,-1.07,0.546 (inactive),-0.172,-0.643,2.94 (inactive),0.527,-6.41 (inactive),1.05 (inactive),0.348 (inactive),-0.499 (inactive),0.52 (inactive),-0.083 (inactive),-0.791 (inactive),1.43,-0.0416
CC1=C([C@H](O)CCc2ccccc2)[C@H](CO)n2c(=O)n(-c3ccccc3)c(=O)n2C1,0.229,0.273,0.862,0.5,0.874,-0.303,0.603 (inactive),-0.237,-1.16,-0.331 (inactive),0.331,-2.79 (inactive),0.199 (inactive),-1.34 (inactive),0.589 (inactive),-1.97 (inactive),1.19 (inactive),1.35 (inactive),0.12,-0.237
O=C1N(Cc2ccccc2)c2ccccc2C[C@@]12COC(c1ccc(OCCCO)cc1)=N2,-0.633,0.629,-0.409,-2.94,-1.19,-1.08,-0.382 (inactive),-0.907,-0.589,1.41 (inactive),0.792,-0.248 (inactive),-1.61 (inactive),0.0144 (inactive),1.39 (inactive),0.903 (inactive),1.17 (inactive),-0.187 (inactive),0.712,0.0578
COc1ccc([Si](C)(C)[C@H]2[C@H](CCO)O[C@@]3(C(=O)N(Cc4cccc(N(C=O)c5ccccc5)c4)c4ccccc43)[C@@H]2C)cc1,-0.533,0.441,-3.83,-1.18,-4.23,1.01,0.549 (inactive),-1.03,-1.85,-2.2 (inactive),-1.85,1.27 (inactive),-3.37 (inactive),0.105 (inactive),1.45 (inactive),4.32 (inactive),1.61 (inactive),1.41 (inactive),-3.77,0.203
O=C(NCc1ccccc1)[C@@H]1c2ccccc2C(=O)N(Cc2cc(C(F)(F)F)cc(C(F)(F)F)c2)[C@H]1c1ccc(CO)cc1,-0.108,1.79,-0.139,0.635,-0.487,1.45,0.125 (inactive),-0.586,-1.15,-0.281 (inactive),-0.527,-0.247 (inactive),0.3 (inactive),0.819 (inactive),0.338 (inactive),1.06 (inactive),0.324 (inactive),0.0181 (inactive),1.03,-0.147
COCCOC(=O)N1C(=O)[C@@]2(c3cc(C#CCCO)ccc31)[C@H](C(N)=O)[C@H]1C(=O)O[C@H](c3ccccc3)[C@H](c3ccccc3)N1[C@@H]2c1ccccc1OCCO,-0.21,-0.0387,-0.16,-1.87,-2.92,-0.529,0.181 (inactive),-0.821,-1.47,-0.191 (inactive),-0.231,1.11 (inactive),-2.76 (inactive),0.754 (inactive),0.594 (inactive),2.34 (inactive),0.354 (inactive),0.449 (inactive),-1.95,-0.124
O=C1O[C@H](Cc2ccccc2)[C@@H]2[C@H]3C=CCCC=C3CN2[C@H]1Cc1ccc(O)cc1,0.405,-0.276,0.146,-3.14,-0.148,-2.65,-0.639 (inactive),-1.05,-1.69,0.745 (inactive),1.28,-2.92 (inactive),0.303 (inactive),-0.259 (inactive),0.118 (inactive),-0.0533 (inactive),0.616 (inactive),0.746 (inactive),-0.095,0.269
COc1ccc(C(=O)Nc2ccc(CN3C(=O)[C@@]4(O[C@@H](CCn5cc(CCO)nn5)[C@H]([Si](C)(C)c5ccc(OC)cc5)[C@H]4C)c4ccccc43)cc2)cc1,-0.883,-0.319,-3.14,-2.68,-4.27,-1.29,-0.201 (inactive),-0.913,-2.22,-3.31 (inactive),-3.26,-5.03 (inactive),-4.02 (inactive),0.483 (inactive),0.863 (inactive),2.47 (inactive),1.07 (inactive),-0.101 (inactive),-3.35,-0.0871
COc1ccc([Si](C)(C)[C@H]2[C@H](CCO)O[C@@]3(C(=O)N(Cc4cccc(N5C(=O)c6ccccc6Oc6ccccc65)c4)c4ccccc43)[C@@H]2C)cc1,-1.24,0.508,-4.22,-2.87,-4.3,-0.19,2.27 (inactive),-1.03,-1.84,-2.25 (inactive),-1.86,-0.653 (inactive),-2.97 (inactive),0.75 (inactive),1.01 (inactive),3.62 (inactive),1.42 (inactive),0.597 (inactive),-4.05,-0.115
O=C1OCCC=C[C@H]2OC34C=CCN(c5ccc6ccccc6c5)C(=O)[C@H]3N(CCO)C(=O)[C@@H]4C12 (stereo not given in full),0.327,-0.423,0.0955,0.508,0.037,-0.409,-0.502 (inactive),0.122,0.611,-0.751 (inactive),0.523,-0.783 (inactive),-1.23 (inactive),-3.6 (inactive),0.345 (inactive),0.0789 (inactive),-1.26 (inactive),-1.42 (inactive),-0.796,-0.248
C=C(CCCC)/C(=C/C[C@H](OC(=O)c1ccncc1)c1ccccc1OCCO)c1cc(C(=O)OC)ccc1OC,-0.0906,0.503,-0.629,-3.29,-1.82,2.06,-0.292 (inactive),-0.262,0.732,0.613 (inactive),-0.345,0.431 (inactive),0.531 (inactive),-1.36 (inactive),0.297 (inactive),-0.3 (inactive),0.128 (inactive),0.0401 (inactive),1.09,-0.184
